PubChem BioAssay (NCI)
Compounds without any hit were thinned out: in the full panel of roughly 83,000, 20% have a hit.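 Results are percent growth after 48 hours of single-concentration exposure. 100 means growth as in untreated cells, lower positive values show inhibition; negative values down to -100 show cell death.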 Unmarked numbers belong to inactive results. Calls of active or inactive are those of the source. Rule for the calls: active = growth percent below 10; inactive = the rest.

Tests used:
Assay in all cases: NCI-60 one-dose screen, 48 h (100 = growth as untreated, 0 = no growth, -100 = all killed)
Conditions in all cases: 10 µM
[1] = test system: NCI-H23 lung
[2] = test system: NCI-H226 lung
[3] = test system: HOP-62 NSCLC
[4] = test system: NCI-H460 lung
[5] = test system: HOP-92 NSCLC
[6] = test system: A549/ATCC NSCLC
[7] = test system: 786-0 renal
[8] = test system: NCI-H522 lung
[9] = test system: COLO 205 colon

Row | SMILES | growth [1] [%] | growth [2] [%] | growth [3] | growth [4] | growth [5] [%] | growth [6] [%] | growth [7] | growth [8] | growth [9]
1 | CCCCN1C(=O)CC(SC2CC(=O)N(CCCC)C2=O)C1=O (configuration not stated) | 97.9 | 104 | 106% | 108% | 97.8 | 119 | 112% |  | 
2 | Cc1ccc(C(C)C)c(O)c1NC(=O)OC(C)C | 96.2 | 99.4 | 91.6% | 102% | 75.7 | 104 | 92.3% | 84.8% | 99.6%
3 | O=C(N/N=C/c1ccc(Cl)cc1)c1ccccc1Nc1cccc(C(F)(F)F)c1 | 91.2 | 81.2 | 72.9% | 86.8% | 73.7 |  | 86% | 77.9% | 108%
4 | COc1ccccc1/C=N\N/C(N)=N\N=C\c1ccccc1OC | 26.8 | 48.5 | -24.8% (active) | 2.85% (active) | 48.9 |  | 7.99% (active) | 4.02% (active) | -10.9% (active)
